# Screening results from PubChem BioAssay.
# Shown are actives, neighbours in structure and some others; about 2.7% of the full set was active somewhere.
# NadD block: blocks S. aureus nicotinate mononucleotide adenylyltransferase. purified NadD enzyme, colorimetric absorbance read-out. inhibition, % at 20 µM. actives 0.78% (n = 360,000); in the data active = inhibition above about 26%
# MPTP inh: permeability transition pore inhibition; isolated mouse mitochondria, Ca2+ swelling absorbance, 30 min; inhibition, % at 10 µM; actives 1.4% (n = 360,000); AID 602449;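 active = inhibition of 50% or more, scaled per plate between neutral and stimulator controls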;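 also: 0% = DMSO wells given calcium and 100% = 1 mM EGTA wells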
# aDG glyco act: increases alpha dystroglycan glycosylation; Pro5-aDG cells, alpha-DG glycosylation AlphaScreen (IIH6); 0% Pro5, 100% B10-LARGE cell signal; activation, % at 10 µM; actives 0.22% (n = 360,000);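 active = activation of at least 8% versus controls, or a plate z-score of at least 8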;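 also: Pro5 are CHO cells carrying HIG-tagged alpha-DG that lacks glycosylation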
# TAG inh: inhibitors of triacylglycerol accumulation | H9c2 cells, Nile Red lipid (TAG) fluorescence; cells loaded with 200 µM oleic acid | inhibition, % at 12.5 µM | actives 0.66% (n = 230,000);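 active = pattern-corrected inhibition of lipid staining of at least 50% with the nuclear-stain viability signal not falling by more than 50%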;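 also: 0% = DMSO wells and 100% = triacsin C control wells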
# NadD inh conf: NadD (S. aureus) inhibition, single concentration confirmation | shares compounds with NadD block | purified S. aureus NadD, colorimetric enzyme assay | inhibition, % at 20 µM | actives 13% (n = 2,000) | AID 624309; in the data active = inhibition mostly above about 42%, no sharp cut-off; inactive = mostly below about 42%
# Active calls of the source: *; / = no result given.
SMILES,NadD block,MPTP inh,aDG glyco act,TAG inh,NadD inh conf
CCOc1ccc(CCN2C(=S)N([C@@H](CC(C)C)CN3CCC[C@@H]3CN3C(=S)NC[C@@H]3Cc3ccccc3)C[C@@H]2Cc2ccc(O)cc2)cc1,36*,1,0,/,1
CCOc1ccc(CCN2C(=O)C(=O)N([C@@H](Cc3ccc(O)cc3)CN3CCC[C@@H]3CN3C(=O)C(=O)NC[C@@H]3Cc3ccccc3)C[C@@H]2Cc2ccccc2)cc1,29*,0,0,7,43
CC1(c2ccccc2)NC(=O)N(CC(=O)NCc2cccc(Cl)c2)C1=O (configuration not stated),-6,0,0,/,/
Cc1onc(-c2ccccc2)c1C(=O)NC(=S)Nc1sc2c(c1C#N)CCC(C)C2 (configuration not stated),36*,31,-1,11,-1
Cc1[nH][nH]c(=O)c1C(c1c(C)[nH][nH]c1=O)c1cn(Cc2cccc3ccccc23)c2ccccc12,46*,2,0,16,67*
O=C(NCCO)c1cccc(-c2cnc3c(Nc4cccc(OC(F)(F)C(F)F)c4)nccn23)c1,-4,1,1,12,/
Cc1cc(-c2nnc(SCC(=O)Nc3nc(-c4ccc(Cl)cc4)cs3)o2)no1,27*,2,0,15,2
Cc1ccc(-c2nnc(SCC(=O)N/N=C/c3c(C)nn(-c4ccccc4)c3C)n2-c2ccc(C)cc2)cc1,30*,5,1,-12,15
O=C1CCC[C@@H]2Cc3nc4ccc(Cl)cc4cc3[C@@H]3CCN1[C@H]23,0,0,0,16,/
O=C1OC[C@H]2CCCN2C(=O)[C@@H](CC(=O)N(CCO)Cc2ccccc2)C/C=C\CC[C@H]1Cc1ccc(F)cc1,-4,1,0,5,/
CC(=O)C1=C(C)NC(SCC(=O)Nc2nc3ccccc3s2)=C(C#N)C1c1ccc(Cl)cc1 (configuration not stated),18,4,0,/,/
CN(C1CCCCC1)S(=O)(=O)c1cc2c(cc1Cl)NC(=O)CO2,3,0,0,/,/
CCOc1cc(/C=C2\SC(N)=NC2=O)ccc1O,-3,0,1,0,/
CCCCN1C[C@H](Cc2ccccc2)[C@@H](CC(=O)NC)C1=O,5,2,0,1,/
CCCCn1nnnc1C(c1cc2ccccc2o1)N(C)CCc1ccccc1 (configuration not stated),10,1,0,/,/
NC(CSC(c1ccccc1)(c1ccccc1)c1ccc2c(c1)OCO2)C(=O)O (configuration not stated),31*,0,0,1,33
COc1ccc(C(=O)Nn2c(SCc3cccc([N+](=O)[O-])c3)nc3ccccc3c2=O)cc1,28*,0,0,/,40
Cc1ccc(-c2csc(N3CCN(S(=O)(=O)c4ccc5c(c4)NC(=O)CO5)CC3)n2)cc1,39*,4,0,/,8
O=S(=O)(c1ccc(Cl)cc1)N1CCN(c2nc(-c3cccs3)nc3ccccc23)CC1,30*,1,0,/,28
Clc1ccccc1Nc1nc(-c2ccncc2)nc2ccccc12,-1,-1,0,/,/
CNc1c(NC(=O)C2CCC(C)CC2)c(=O)oc2ccccc12 (configuration not stated),5,-1,0,/,/
Nc1ccc2cc3ccccc3cc2c1,12,5,0,/,/
COc1ccc(N2CCN(CC(=O)Nc3c(C)cccc3C)CC2)cc1,-4,0,0,-8,/
CCCCNC(=O)C1=C(N)C(C(=O)Nc2ccc(C)c(S(=O)(=O)N3CCCCC3)c2)SC1=Nc1ccc(C)cc1C (configuration not stated),40*,10,0,-3,15
Cc1ccc2nc(/N=C(\N)NC(=O)N3c4ccccc4Sc4ccccc43)nc(C)c2c1,31*,2,0,/,6
SMILES,NadD block,MPTP inh,aDG glyco act,TAG inh,NadD inh conf
CC(C)CC(=O)NC(NC(=S)Nc1ccccc1)C(Cl)(Cl)Cl (configuration not stated),-2,14,1,5,/
CCCCC1=CC2=CC(=O)C(C)(OC(=O)c3cccs3)C(=O)C2=CO1 (configuration not stated),32*,4,0,7,47*
CCc1ccc(NC(=O)C(C)OC(=O)c2cc(=O)[nH]c3ccc(S(=O)(=O)Nc4ccc(F)cc4)cc23)cc1 (configuration not stated),34*,4,0,2,17
Cc1ccc(-c2nn(-c3ccccc3)cc2CO)cc1,-10,0,0,/,/
O=C1NC[C@H](Cc2ccc(O)cc2)N(C[C@@H]2CCCN2C[C@H](Cc2ccc(O)cc2)N2C[C@H](Cc3ccccc3)N(CC3CCCCCC3)C(=O)C2=O)C1=O,45*,-2,0,/,40
COc1ccc(CNC(=O)Nc2nc(C(N)Cc3ccc(F)cc3)cs2)cc1 (configuration not stated),-11,4,3,20,/
COCCn1c(C)cc(C2=NNC(=Nc3ccccc3F)SC2)c1C,38*,1,0,15,17
C=C1[C@@H](O)[C@H](Cc2ccccc2)N(Cc2ccccc2Br)S1(=O)=O,-6,1,0,6,/
Cc1cccc2sc(NNC(=O)c3ccc(S(=O)(=O)N4CCc5ccccc5C4)cc3)nc12,38*,4,0,15,51*
COC(=O)Cn1c(=NC(=O)c2nc3ccccc3s2)sc2cc(S(N)(=O)=O)ccc21,14,-1,0,/,/
O=c1oc2ccccc2c(Nc2ccc(F)cc2)c1[N+](=O)[O-],-3,0,0,15,/
Cc1cc(C)c2nc(N3C(=O)C(O)=C(C(=O)c4ccco4)C3c3ccco3)sc2c1 (configuration not stated),39*,1,0,/,46
CC(C)(C)N(NC(=O)Nc1ccc(F)cc1)C(=O)c1ccccc1,-3,-1,0,/,/
CCC(C)(C)C1CCC2(CC1)NC(=O)N(CC(=O)N(C)Cc1ccc3c(c1)OCCO3)C2=O (configuration not stated),-2,0,1,29,/
CCc1ccc(NC(=O)CN(C)S(=O)(=O)c2ccc3[nH]c(=O)oc3c2)cc1,4,0,0,/,/
Cc1ccc(OCc2ccc(C(=O)Nc3nc4ccccc4n3Cc3ccccc3)o2)c([N+](=O)[O-])c1,34*,2,0,-2,7
CCOC(=O)[C@H]1[C@H]2COc3ccccc3[C@@H]2N2C(=O)c3cc(Cl)ccc3NC(=O)[C@@]12C,-6,-2,0,/,/
Cc1ccc(C(=O)Nc2nc(-c3ccccn3)cs2)cc1S(=O)(=O)N1CCOCC1,31*,-4,2,-31,22
O=S(=O)(Nc1ccc2c(c1)nc1n2CCN(Cc2ccccc2)C1)c1ccc(Cl)cc1,32*,2,0,-4,43
Cc1nc(S/C(=C\c2ccc(OCc3ccccc3Cl)cc2)C(=O)O)n[nH]1,63*,-2,0,-1,13
C[C@]12c3[nH]c4cc(-c5ccco5)ccc4c3CCN1C(=O)[C@@H](CC(=O)NCC13CC4CC(CC(C4)C1)C3)C[C@@H]2C(=O)N1CCCCC1,50*,-2,0,40,13
C=CCNCCCOc1ccc(Cl)cc1C(C)(C)C,-5,0,2,/,/
COc1ccc2nc(/C(C#N)=C\c3ccc(Oc4ccc([N+](=O)[O-])cn4)cc3)[nH]c2c1,35*,11,0,/,9
